Measurements from the supplement of paper PMC11417369.
The full ranking holds about 25,000 sequences; the median of “ln(normalized median fluorescence intensity)” is about 9.3, and the highest 2% start at about 10. The full list was thinned out, with the highest values kept by preference.

The sequences below were run on PF3D7_0420300 AP2 domain 1 (GST-tagged) (assay: gcPBM binding intensity (ln(normalized median fluorescence intensity)); higher = stronger DNA binding).
Outline: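 Using an Agilent 4 × 180k array, primer-extended double-stranded 36-bp intergenic genomic probes and negative controls were exposed for 1 h to GST-fused P. falciparum DNA-binding domains expressed in E. coli. Binding was carried out in 1× PBS with 1% milk, 0.2 mg/ml BSA, 0.5% salmon testes DNA and 0.03% Triton X-100, and protein was detected with Alexa488 anti-GST antibody and a 488 nm scan. Binding intensity is the highest Masliner-normalised natural-log median intensity across replicate spots of either probe orientation.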

Row | Sequence | gcPBM binding intensity (ln)
1 | ATATTCATGTTGATATGTACTTATTCTATATTGAAT [XGTACX_site8347] | 9.28
2 | AAACCTACATAACATACACACGCATATATATAATTT [CACACA_site8923] | 9.69
3 | ATATTGTAAGTAAACACACACACATCTATAGGTATA [CACACA_site6462] | 9.96
4 | TTACCAAAAACCTCAAGTACAAAAAATCCCTAATAT [XGTACX_site2313] | 9.37
5 | AATATAAGGATATATACACACATAAATACATACATA [CACACA_site7859] | 9.89
6 | GTTTAAAAAAATTATCAACTTTAAAAAGGTAACATT [XGTACX_negctrl_site203] | 8.99
7 | CATATACATACACATACACACATACAGACATACACA [CACACA_site6919] | 9.83
8 | ATTTATATTTGTATTTGTACTTATATTTATATTTAT [XGTACX_site1540] | 9.64
9 | TATAGAAGCATTCACACACACACATACATACACATA [CACACA_site1466] | 10.2
10 | CTAAAAATTTTAATTGCACACCACGTTGGACTATTT [CACACA_site1489] | 9.24
11 | TACAATATAAAATACACACACACAAACATATATTTA [CACACA_site5941] | 10.2
12 | AAAAGGTATGTTATACATAGATATGCACATATATGT [TGCATGCA_negctrl_site96] | 9.29
13 | AAATAGATAAACTAAACACACAAAAAAAAAAAAAAT [CACACA_site1179] | 9.84
14 | ATTTATACATATAAACGTACATACATATATAATATT [XGTACX_site2969] | 9.3
15 | TTGGCATACGGACACACACACACACCCAGACATATA [CACACA_site4492] | 10.2
16 | ATATAATATGTTGAATGTACTTAAAAAAATGTATCT [XGTACX_site5385] | 9.21
17 | CACAGATATATACATACACACATATATACACATATA [CACACA_site6323] | 9.72
18 | AGAATAAAAAGGAACACACACACACCCATATATATA [CACACA_site3590] | 10.1
19 | TTTATTAATAAACACACACACACACCCAAAATAAAA [CACACA_site7966] | 10.2
20 | TTAACAAATGGACACACACACACACCCAAAAAAAAA [CACACA_site4443] | 9.91
21 | TATATATATATATATACACACATATATACCTATATA [CACACA_site6085] | 9.31
22 | CACAAATATACAAATACACACAAATATACACATATA [CACACA_site7176] | 9.77
23 | CACGCGCACCAACACACACACACACCCATATATATA [CACACA_site2204] | 10.3
24 | AAAAAAATTGGGAAAAGTACTTGCAGCTAGCTAAAA [XGTACX_site5178] | 9.18

Row | Sequence | gcPBM binding intensity (ln)
25 | ATTATATTAATTTATAGTACAATATTTATATATATG [XGTACX_site4668] | 9.2
26 | TAAAGTATTACAACCACACACACACCGATATATTAT [CACACA_site9382] | 9.99
27 | ATAAATAAAGGACACACACACACACTAATAAAAAAA [CACACA_site8840] | 10.3
28 | TGTAAATTTGGCATCACACATAAATAAACATATAAA [CACACA_site4497] | 9.4
29 | TATTAATTATATTTATGTACATAATCATATTATTAT [XGTACX_site7938] | 9.37
30 | TATAACATAAAACACACACACATACATACACAAAAA [CACACA_site1804] | 10.1
31 | ACGTTTTATAATTAATGTACAAATATTAAAATTGCA [XGTACX_site7869] | 9.07
32 | TACACAAGCGGACACACACACATATATATATATATA [CACACA_site4832] | 9.81
33 | AAATAAAACAAACACACACACACATACACAAAAAAA [CACACA_site3849] | 10.2
34 | TTTTTTTTTTGTTGTTGTACTCTTATATTTTTATAT [XGTACX_site6178] | 9.7
35 | AAAAAAAATTCGTGTGTGCGCATATATAATATATAA | 9.6
36 | CAAAGACACAAACACACACACACATACATACATACA [CACACA_site453] | 10.1
37 | TAAATACAGACATACACACATACACCCACATATATA [CACACA_site547] | 9.95
38 | AGTATAAATAAATCATAAACATATATATATATATAT [GTGCAC_negctrl_site356] | 9.2
39 | TTTCCCATAGGAAAAACACACATATATTATATATAA [CACACA_site1981] | 9.12
40 | TATAACATATGACACACACACATACATACACAAAAA [CACACA_site6935] | 10.2
41 | AGAAAAAACAAAAGAGAAATGAAAAAAAAAAAAAAA [XGTACX_negctrl_site482] | 8.87
42 | TTTCGTAAAATGAAATGTACTCAAAAGTAAATATAA [XGTACX_site214] | 9.03
43 | ACCATATAAATAAACACACACACACCGATATATATA [CACACA_site5310] | 10.1
44 | AAAACAAATAGACACGCACACAAAAAAAAAAAAAAA [CACACA_site801] | 9.33
45 | AAAAAAAAAAAAAACACACACACACCCAAATATATA [CACACA_site1169] | 10.1
46 | CACTAAAATAAACACACACACACACCGATATATATA [CACACA_site9379] | 10.3
47 | ATAGACAGCGCACAAACACACAAACACGCACGCACA [CACACA_site6349] | 9.6
48 | ATCATATGTATGCATACACACAAAAAGTTATTTATA [CACACA_site6325] | 9.37

Row | Sequence | gcPBM binding intensity (ln)
49 | ATACAGAAAAAAAACACACACACATAATATACATAC [CACACA_site1933] | 10.1
50 | TGGATGTTAATATAGTGTACATTTATAAGTCAGTAT [XGTACX_site2949] | 9.45
51 | CACAAAAATAGACACACACACATATAAATAAATATA [CACACA_site6598] | 10
52 | AAATATAAACGGCACACACACAAAAAAAGAAAAAAA [CACACA_site649] | 10.2
53 | TGTTGATTTATCCTGTGTACGGATATATATCTTTCA [XGTACX_site7826] | 9.27
54 | AAATAATTTGTTGACACACACACACCCATACAGATA [CACACA_site5291] | 10.1
55 | AACAACTATTACTGCACACATTCTTACACTATATAA [CACACA_site654] | 9.75
56 | AAAAAAATTCTTGGCGCACACACTTTAAAAATTAAA [CACACA_site597] | 9.24
57 | AATTAATAACAAAATAAACACACATATATAAATACA [CACACA_site8456] | 9.84
58 | CACAGATAAATTAACACACACACACGGATATTTATA [CACACA_site7788] | 10.2
59 | TATATTTTCTATAGGTGTACTCCACATGCGGTGTTA [XGTACX_site7471] | 9.08
60 | AAAAAAAAAAAAAAAAAAAAAAATATATATATATAT [XGTACX_negctrl_site33] | 9.26
61 | CCCACTAAAAAACACACACACACACCCATATATATA [CACACA_site6140] | 10.2
62 | CAAAAATAAATATAAACACACAATAAATAAATAAAT [CACACA_site891] | 9.91
63 | CAACATTTGAGACACACACACATACAAACAAACAAA [CACACA_site7538] | 10
64 | GCACAAATATATATATATATATATATATATATATAT [GTGCAC_negctrl_site661] | 9.06
65 | AATAAAAAAGAATATACACACATAAATATAAAATAT [CACACA_site683] | 9.9
66 | TATAAATAAATAGATACACACATATTTATAAATACA [CACACA_site6219] | 9.56
67 | CACAGACACGGACACACACACATATATATATATATA [CACACA_site5248] | 9.86
68 | TTTTTTTTTTTTTTTTTTTTACCCCTTTTTCAAAAA [CACACA_negctrl_site1524] | 8.39
69 | TCTTCTTAACCAACTATGAAAAGGAAAAATATAACA [GTGCAC_negctrl_site565] | 9.06
70 | ATATATATATATATATGTACTCATATTTTATTATTT [XGTACX_site898] | 9
71 | GGCCCAACTTCTTCTGACGAAAACGTAAATTGTGTG [XGTACX_negctrl_site533] | 9.22
72 | TATTTTAATGAAGCATTTAAGGGAAAAAAAAAAAAA [TGCATGCA_negctrl_site606] | 8.85

Row | Sequence | gcPBM binding intensity (ln)
73 | AACAGATAAAAGGGTACACACATATATACAAGTACA [CACACA_site7959] | 9.9
74 | TAATTTCTTATGTATTGTACAAATAATGTATGATAT [XGTACX_site270] | 9.2
75 | TGAGATAACAAAAGTTGTACTTTTTTTTTTTTTTTT [XGTACX_site3004] | 8.89
76 | TAAATAAATTATTTTCGTACTTATTTATTTTAATTA [XGTACX_site283] | 9.03
77 | AAAAAAAAAAAAAACACACACATATATATATATATA [CACACA_site1891] | 9.55
78 | TATATTGAAAATAAAACATGCAATCACTCATACATA [TGCATGCA_site248] | 9.36
79 | TAAAAAAGTTATATTACACACTTTATTGGTTAACTT [CACACA_site653] | 9.35
80 | AAAAAAAAAAGAATAGCACACACACCGATATAAATA [CACACA_site8111] | 10.1
81 | AATATATACATATATACACACACATATATATATATA [CACACA_site8907] | 9.75
82 | AAAATACATAGACACACACACACACGGATATAAATA [CACACA_site7643] | 10.2
83 | ATAAATAAATAAATAAATAAATATACATATACATAT [CACACA_negctrl_site205] | 9.39
84 | TTTTTTTTAATATTTTACATTGTCTGTTAACAAATA [CACACA_negctrl_site599] | 9.14
85 | AATAAACATAAATACACACACAAAAAAAAAAACATA [CACACA_site4396] | 10.3
86 | ATTAAATAAACCATTACACACTTTTATGTTTTGAAA [CACACA_site1143] | 9.3
87 | ATAAGAAAAAAGAACTGTACTAATAAAATATAAAAA [XGTACX_site3715] | 9.3
88 | AACACCCACAGACACACACACAAAAATGATTAAAAA [CACACA_site2433] | 9.83
89 | ATATAACTCAAGGGCACACATATACCTTTCCTTTTT [CACACA_site4390] | 9.5
90 | TTATGTTCATTATATGCACACATATATATAAATGTA [CACACA_site8947] | 9.24
91 | CAATCAAATAGACACACACACACCTAAACATAAAAG [CACACA_site7322] | 10.1
92 | AAACTTGTAAGAAACACACACACACGCATATAAATA [CACACA_site6518] | 10
93 | ATATATGTAATAAATAGTACACACACACATATATAT [XGTACX_site2817] | 10.3
94 | AAAAAAAAAAAAAGTACACACATACCTATAAATATA [CACACA_site6937] | 9.8
